Data reported in publication PMC5540273 (PLoS ONE, 2017).

Experiments:
Conditions in all cases: concentration: 1 μM,replicates: in singlicate; n = 1
CDC2L2 = test system: CDC2L2
CDC2L5 = test system: T1, CDC2L5
T1 construct: gene CDK13

CDK11 = test system: T2, CDK11
T2 construct: gene CDK19

CDK2 = test system: CDK2
CDK3 = test system: CDK3
CDK4-cyclinD1 = test system: CDK4-cyclinD1
CDK4-cyclinD3 = test system: CDK4-cyclinD3
CDK4 = test system: CDK4
CDK5 = test system: CDK5
CDK7 = test system: CDK7
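Also: KINOMEscan kinase panel screen.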

Row | SMILES | %Inh (CDC2L2) | %Inh (CDC2L5) | %Inh (CDK11) | %Inh (CDK2) | %Inh (CDK3) | %Inh (CDK4-cyclinD1) | %Inh (CDK4-cyclinD3) | %Inh (CDK4) | %Inh (CDK5) | %Inh (CDK7)
1 | COc1ccc(C[C@@H](CN)NC(=O)c2cc(Br)c(-c3ccnc4[nH]ccc34)s2)cc1.Cl.Cl [GSK1389063] | 0% | 0% | 39% | 6% | 5% | 0% | 28% | 0% | 0% | 72%
2 | CN(C)CCOc1ccc(-c2cc(-c3c[nH]nc3-c3ccccn3)ccn2)cc1 [GW835314] | 9% | 0% | 13% | 1% | 16% | 0% | 17% | 45% | 0% | 16%
3 | O=C(NCCNc1ccnc(NCc2ccc(F)cc2)n1)c1cc2ccccc2s1 [GSK1379944] | 0% | 0% | 0% | 68% | 83% | 84% | 11% | 1% | 0% | 0%
4 | CC(C)N1C(=O)Cc2cc(Nc3ncc(C(F)(F)F)c(NCc4cccc(S(C)(=O)=O)c4)n3)ccc21 | 3% | 7% | 0% | 0% | 5% | 26% | 0% | 35% | 9% | 52%
5 | CN(C)CC(O)COc1ccc(Nc2nccc(-c3cnn4nc(N5CCOCC5)ccc34)n2)cc1 (stereo not shown) [GW767488] | 41% | 50% | 27% |  | 9% | 99.4% | 98.3% | 100% | 6% | 99.7%
6 | NC(=O)c1cc(-c2ccccc2)cc2c(C3CCNCC3)c[nH]c12 [GSK301362] | 17% | 0% | 6% | 0% | 16% | 0% | 3% | 13% | 0% | 0%
7 | Cc1cc2cn[nH]c2cc1-c1cccc2c(N)c(C(N)=O)nnc12 | 32% | 0% | 1% | 24% | 43% | 8% | 35% | 18% | 88% | 0%
8 | C[C@@H](Oc1cc(-c2cnn(C3CCNCC3)c2)cnc1N)c1c(Cl)ccc(F)c1Cl | 55% | 0% | 29% | 11% | 12% | 12% | 0% | 0% | 12% | 
9 | CC(C)Nc1cc(-c2ccc3c(N)n[nH]c3c2)nc(N)n1 [GSK2221681] | 0% | 0% | 0% | 21% | 0% | 0% | 0% | 0% | 0% | 0%
10 | Cc1n[nH]c2ccc(-c3cc(OC[C@@H](N)Cc4ccccc4)cnc3-c3ccoc3)cc12.O=C(O)C(F)(F)F.O=C(O)C(F)(F)F [GSK507358] | 0% | 0% | 6% | 0% | 0% | 0% | 0% | 10% | 0% | 0%
11 | CCn1c(-c2nonc2N)nc2c(C#CC(C)(C)O)nc(OCCN)cc21.Cl.Cl [GSK902056] | 3% | 0% | 1% | 0% | 22% | 0% | 0% | 0% | 0% | 0%
12 | Cc1ccc2c(-c3ccncc3)c(-c3ccc(F)cc3)nn2c1.Cl [GW461484] | 10% | 0% | 0% | 0% | 0% | 0% | 0% | 28% | 0% | 45%
13 | CCN(CC)CCCCNc1ncc2cc(-c3c(Cl)cccc3Cl)c(NC(=O)NC(C)(C)C)nc2n1 | 0% | 9% | 14% | 8% | 10% | 0% | 0% | 9% | 14% | 34%
14 | CNC(=O)c1ccccc1Sc1ccc2c(/C=C/c3ccccn3)n[nH]c2c1 | 0% | 0% | 0% | 1% | 63% | 0% | 0% | 0% | 3% | 25%
15 | C[C@H]1Oc2cc(cnc2N)-c2c(nn(C)c2C#N)CN(C)C(=O)c2ccc(F)cc21 | 18% | 0% | 12% | 21% | 6% | 0% | 0% | 0% | 11% | 0%
16 | CCN(CC)CCOc1ccc(Nc2ncc3cc(-c4c(Cl)cccc4Cl)c(=O)n(C)c3n2)cc1 [SB-601273] | 43% | 41% | 90.1% | 7% | 9% | 80% | 48% | 89% | 0% | 34%
17 | Cc1cc(C(=O)Nc2ccc(Oc3ccc4nc(NC(=O)C5CC5)cn4n3)cc2)nn1-c1ccccc1 | 6% | 0% | 3% | 0% | 39% | 13% | 0% | 4% | 0% | 0%
18 | Cl.Cl.NC[C@H](Cc1ccc(C(F)(F)F)cc1)NC(=O)c1cc(Br)c(-c2ccnc3[nH]ccc23)s1 [GSK1487252] | 0% | 0% | 14% | 3% | 0% | 14% | 2% | 0% | 0% | 0%
19 | Cl.Oc1cc(-c2nc(-c3ccccc3)[nH]c2-c2ccncc2)ccc1Cl [SB-386023] | 0% | 1% | 5% | 4% | 0% | 2% | 0% | 47% | 32% | 11%
20 | C=CC(=O)Nc1cc2c(Nc3ccc(F)c(Cl)c3)ncnc2cc1OCCCN1CCOCC1 [GW781483] | 0% | 19% | 15% | 0% | 0% | 27% | 11% | 23% | 0% | 17%
21 | Nc1nc(Nc2ccccc2)cc(-c2ccc3c(N)n[nH]c3c2)n1 [GSK2225749] | 0% | 0% | 0% | 0% | 8% | 0% | 0% | 0% | 0% | 7%
22 | Cl.Cl.Nc1nc(-c2ccc3c(N)n[nH]c3c2)cc(N2CCCC(NC(=O)c3ccccc3)C2)n1 (stereo not shown) [GSK2286775] | 31% | 0% | 11% | 0% | 16% | 0% | 19% | 0% | 0% | 0%
23 | Cc1occc1-c1nc(N)c(OC[C@@H](N)Cc2c[nH]c3ccccc23)cc1-c1cc2c(C)n[nH]c2cn1 [GSK1660450] | 0% | 0% | 0% | 0% | 12% | 0% | 0% | 0% | 0% | 75%
24 | Cl.Cl.NC[C@H](CC1CCCCC1)NC(=O)c1cc(Br)c(-c2ccnc3[nH]ccc23)s1 [GSK1581427] | 0% | 0% | 12% | 0% | 0% | 0% | 6% | 0% | 0% | 45%
25 | O=C(NCCCN1CCOC1=O)c1cnc(NCc2cc(Cl)ccc2Cl)nc1NC1CCCC1 | 0% | 0% | 29% | 0% | 14% | 4% | 0% | 12% | 10% | 14%
26 | Cc1ccc(-n2nc(C(C)(C)C)cc2NC(=O)Nc2ccc(OCCN3CCOCC3)c3ccccc23)cc1 [GW839464] | 13% | 0% | 100% | 0% | 11% | 5% | 0% | 0% | 5% | 0%
27 | C[C@@H]1CCN(C(=O)CC#N)C[C@@H]1N(C)c1ncnc2[nH]ccc12 | 0% | 0% | 18% | 0% | 14% | 0% | 6% | 0% | 0% | 2%
